Percent Effect data for 11 molecules are collected here from ChEMBL document CHEMBL3988442, “University of Dundee, Small-Polar-MMV Screening Library” (2021).

Molecules are shown by their SMILES. For some of these results: Results with a measured potency or affinity are listed apart.

Common to all, as to set-up: scale not given: direction of the effect not stated beside the values
Assay [1] has as its target Protein translocase subunit SecA (Escherichia coli (strain K12)) (UniProt P10408). Description: Assay to Identify E. coli SecA ATPase Inhibitors. The assay is classed as functional. The note with it: 30 µM.
Assay [2] concerns the target T1, Ubiquitin-activating enzyme e1, putative (Leishmania donovani (strain BPK282A1)) (UniProt E9BSI1).
T1 sequence (whole entry): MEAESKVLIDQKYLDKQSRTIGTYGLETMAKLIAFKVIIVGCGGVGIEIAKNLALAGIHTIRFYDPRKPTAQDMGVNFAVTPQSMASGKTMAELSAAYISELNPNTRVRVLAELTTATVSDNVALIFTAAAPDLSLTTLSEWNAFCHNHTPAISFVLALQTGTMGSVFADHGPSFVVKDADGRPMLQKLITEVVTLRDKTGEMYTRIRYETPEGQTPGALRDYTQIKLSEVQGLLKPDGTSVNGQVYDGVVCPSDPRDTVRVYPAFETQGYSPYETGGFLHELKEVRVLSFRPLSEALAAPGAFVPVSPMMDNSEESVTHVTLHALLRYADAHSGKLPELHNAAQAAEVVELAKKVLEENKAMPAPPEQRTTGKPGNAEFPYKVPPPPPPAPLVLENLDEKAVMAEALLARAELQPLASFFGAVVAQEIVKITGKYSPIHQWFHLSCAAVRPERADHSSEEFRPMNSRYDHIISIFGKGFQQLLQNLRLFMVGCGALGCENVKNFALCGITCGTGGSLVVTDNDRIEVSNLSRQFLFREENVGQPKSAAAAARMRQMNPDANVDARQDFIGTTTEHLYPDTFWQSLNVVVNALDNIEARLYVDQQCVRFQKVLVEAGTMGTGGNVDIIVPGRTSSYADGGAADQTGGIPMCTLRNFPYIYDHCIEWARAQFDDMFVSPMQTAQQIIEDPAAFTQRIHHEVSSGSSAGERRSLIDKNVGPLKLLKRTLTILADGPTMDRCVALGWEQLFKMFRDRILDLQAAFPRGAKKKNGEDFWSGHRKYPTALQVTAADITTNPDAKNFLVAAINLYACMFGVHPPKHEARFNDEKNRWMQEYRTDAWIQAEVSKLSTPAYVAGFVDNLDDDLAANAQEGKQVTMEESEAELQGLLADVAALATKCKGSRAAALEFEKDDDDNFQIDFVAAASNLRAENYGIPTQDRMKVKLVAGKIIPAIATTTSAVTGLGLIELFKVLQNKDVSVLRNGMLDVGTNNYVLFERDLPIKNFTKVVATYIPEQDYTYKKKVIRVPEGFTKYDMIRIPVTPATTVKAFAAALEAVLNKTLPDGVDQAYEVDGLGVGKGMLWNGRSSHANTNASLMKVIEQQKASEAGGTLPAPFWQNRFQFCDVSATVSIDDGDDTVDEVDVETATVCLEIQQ
Description: Leishmania donovani Ubiquitin Activating Enzyme (LdE1). The format is functional. Particulars: 30 µM.

Assay [3] concerns the target AMP-activated protein kinase, AMPK (Homo sapiens) (UniProt P54646+O43741+P54619+Q9UGJ0+Q9Y478+Q13131+Q9UGI9). In words: AMP-dependent Kinase enzyme assay. An in vitro enzyme assay that detects ADP turnover that is directly proportional to AMPK activity. This uses naive AMPK that is activated during the assay with MK-8722. Particulars: 30 µM. The format is functional.

The target of assay [4] is Sialic acid-binding Ig-like lectin 9 (Homo sapiens) (UniProt Q9Y336). Description: Hs-Siglec9 ALPHAscreen SOP 20170721. Particulars: 10 µM. For orientation: In Alpha technology, singlet oxygen from a donor bead excites a nearby acceptor bead.
Assay [5] relates to Trypanosoma cruzi. In words: Trypanosoma cruzi phosphomannomutase and mannose-1-phosphate guanylyltransferase assay. The format is functional. Particulars: 10 µM.
Assay [6] concerns the target T2, Arginase-2, mitochondrial (Homo sapiens) (UniProt P78540).
T2 sequence (whole entry): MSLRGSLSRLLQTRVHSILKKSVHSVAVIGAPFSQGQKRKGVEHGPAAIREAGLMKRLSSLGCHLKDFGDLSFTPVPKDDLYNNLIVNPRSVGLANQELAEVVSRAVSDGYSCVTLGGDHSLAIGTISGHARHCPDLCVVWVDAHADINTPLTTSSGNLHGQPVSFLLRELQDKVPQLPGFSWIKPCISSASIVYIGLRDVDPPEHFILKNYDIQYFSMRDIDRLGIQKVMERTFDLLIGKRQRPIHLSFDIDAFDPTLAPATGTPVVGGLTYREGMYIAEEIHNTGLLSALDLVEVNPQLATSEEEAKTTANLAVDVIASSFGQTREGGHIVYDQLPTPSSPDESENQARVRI
In words: in vitro enzyme assay to detect the production of urea directly proportional to the activity of Arginase II. Further: in the data most compounds retested in dose-response had high values. The format is functional. The note with it: 33.3 µM.

Assay [7] concerns the target T3, Proteasome subunit beta (Trypanosoma cruzi) (UniProt O96673).
T3 sequence (whole entry): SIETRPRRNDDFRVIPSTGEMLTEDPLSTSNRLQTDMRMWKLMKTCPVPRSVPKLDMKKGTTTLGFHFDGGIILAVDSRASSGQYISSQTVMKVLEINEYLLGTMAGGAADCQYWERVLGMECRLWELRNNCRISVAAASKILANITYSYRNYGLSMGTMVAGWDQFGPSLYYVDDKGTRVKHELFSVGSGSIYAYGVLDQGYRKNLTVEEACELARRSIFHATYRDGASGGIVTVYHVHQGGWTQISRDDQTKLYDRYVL
In words: Trypanosoma cruzi proteasome chymotrypsin-like activity (TcProtChymo) assay. Further: in the data most compounds retested in dose-response had high values. Particulars: 9.37 µM. The assay is classed as functional.

For assay [8], the species on record is Homo sapiens. Description: To identify inhibition of the IFN signalling (Jak-Stat) pathway via expression of an eGFP reporter gene under the control of an IFN-stimulated response element (ISRE) containing MxA promoter. The assay is classed as functional. The note with it: 30 µM.
The target of assay [9] is T4, Tyrosyl-tRNA synthetase, putative (Trypanosoma cruzi (strain CL Brener)) (UniProt Q4DSP6).
T4 sequence (whole entry): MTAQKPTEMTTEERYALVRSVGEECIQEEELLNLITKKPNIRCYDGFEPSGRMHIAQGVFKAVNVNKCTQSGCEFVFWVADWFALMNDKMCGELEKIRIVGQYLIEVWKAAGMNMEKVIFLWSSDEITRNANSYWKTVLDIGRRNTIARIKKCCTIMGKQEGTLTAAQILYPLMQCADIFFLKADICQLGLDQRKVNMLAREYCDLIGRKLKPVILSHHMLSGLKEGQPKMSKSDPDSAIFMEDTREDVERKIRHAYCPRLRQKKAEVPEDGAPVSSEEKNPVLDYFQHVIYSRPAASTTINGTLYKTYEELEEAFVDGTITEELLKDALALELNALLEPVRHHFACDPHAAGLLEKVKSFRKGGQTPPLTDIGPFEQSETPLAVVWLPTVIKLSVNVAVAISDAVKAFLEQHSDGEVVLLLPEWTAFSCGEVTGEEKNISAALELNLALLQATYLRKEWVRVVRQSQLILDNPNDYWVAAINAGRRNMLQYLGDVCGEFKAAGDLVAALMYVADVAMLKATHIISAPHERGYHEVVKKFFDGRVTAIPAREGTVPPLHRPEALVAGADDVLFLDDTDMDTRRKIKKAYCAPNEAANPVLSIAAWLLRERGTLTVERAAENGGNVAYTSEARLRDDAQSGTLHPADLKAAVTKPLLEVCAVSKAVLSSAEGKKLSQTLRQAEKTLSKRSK
Description: Trypanosoma cruzi tyrosyl tRNA synthetase (TcYRS) _High Tyrosine SOP. Further: in the data most compounds retested in dose-response had high values. The format is functional. Particulars: 30 µM.

The target of assay [10] is T4, Tyrosyl-tRNA synthetase, putative (Trypanosoma cruzi (strain CL Brener)). In words: Trypanosoma cruzi tyrosyl tRNA synthetase (TcYRS) SOP. The format is functional. The note with it: 30 µM.
The target in assay [11] is Chromo domain-containing protein 1 (Saccharomyces cerevisiae (strain ATCC 204508 / S288c) (Baker's yeast)) (UniProt P32657). Description: ScCHD-1 Enzyme Inhibition Assay. Further: in the data most compounds retested in dose-response had high values. Particulars: 30 µM. The format is functional.
Sequence of Chromo domain-containing protein 1 (Saccharomyces cerevisiae (strain ATCC 204508 / S288c) (Baker's yeast)) (P32657 whole entry, the tested form may be a part): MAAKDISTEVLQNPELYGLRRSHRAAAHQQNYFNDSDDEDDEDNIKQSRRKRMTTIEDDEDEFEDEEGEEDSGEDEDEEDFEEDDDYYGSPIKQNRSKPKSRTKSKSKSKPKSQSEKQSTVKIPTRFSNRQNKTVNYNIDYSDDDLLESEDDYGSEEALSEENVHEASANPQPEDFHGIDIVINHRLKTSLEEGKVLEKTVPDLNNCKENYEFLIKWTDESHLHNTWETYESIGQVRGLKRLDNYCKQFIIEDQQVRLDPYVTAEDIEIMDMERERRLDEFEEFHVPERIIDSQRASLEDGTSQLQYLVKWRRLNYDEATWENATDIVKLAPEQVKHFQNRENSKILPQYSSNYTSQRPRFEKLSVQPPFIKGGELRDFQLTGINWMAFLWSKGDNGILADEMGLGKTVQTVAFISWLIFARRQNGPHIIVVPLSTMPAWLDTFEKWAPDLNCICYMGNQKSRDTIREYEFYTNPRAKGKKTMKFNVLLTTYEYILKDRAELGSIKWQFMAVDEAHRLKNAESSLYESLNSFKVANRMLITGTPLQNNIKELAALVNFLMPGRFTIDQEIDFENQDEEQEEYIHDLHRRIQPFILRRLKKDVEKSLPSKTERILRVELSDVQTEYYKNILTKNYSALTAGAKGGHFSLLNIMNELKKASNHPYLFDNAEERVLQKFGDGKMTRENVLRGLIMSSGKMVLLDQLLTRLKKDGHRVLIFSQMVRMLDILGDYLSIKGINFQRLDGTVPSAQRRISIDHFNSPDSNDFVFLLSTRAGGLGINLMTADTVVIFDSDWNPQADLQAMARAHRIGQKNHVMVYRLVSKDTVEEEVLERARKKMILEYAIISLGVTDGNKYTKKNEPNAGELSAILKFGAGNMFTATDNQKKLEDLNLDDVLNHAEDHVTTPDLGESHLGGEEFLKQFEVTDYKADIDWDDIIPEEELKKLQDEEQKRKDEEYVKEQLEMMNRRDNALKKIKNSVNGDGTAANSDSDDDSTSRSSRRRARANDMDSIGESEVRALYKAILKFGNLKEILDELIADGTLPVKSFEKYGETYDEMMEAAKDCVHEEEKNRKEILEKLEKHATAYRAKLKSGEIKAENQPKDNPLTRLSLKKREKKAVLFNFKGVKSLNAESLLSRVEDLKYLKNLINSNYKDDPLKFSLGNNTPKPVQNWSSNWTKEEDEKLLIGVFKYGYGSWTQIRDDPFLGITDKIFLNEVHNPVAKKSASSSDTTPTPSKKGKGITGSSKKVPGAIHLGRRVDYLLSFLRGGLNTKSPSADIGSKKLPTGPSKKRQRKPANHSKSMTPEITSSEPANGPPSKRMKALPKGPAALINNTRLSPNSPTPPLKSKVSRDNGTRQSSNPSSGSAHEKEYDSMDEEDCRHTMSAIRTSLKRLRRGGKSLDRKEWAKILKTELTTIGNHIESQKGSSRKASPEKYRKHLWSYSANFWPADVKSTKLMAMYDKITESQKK

Sequence of Sialic acid-binding Ig-like lectin 9 (Homo sapiens) (Q9Y336 whole entry): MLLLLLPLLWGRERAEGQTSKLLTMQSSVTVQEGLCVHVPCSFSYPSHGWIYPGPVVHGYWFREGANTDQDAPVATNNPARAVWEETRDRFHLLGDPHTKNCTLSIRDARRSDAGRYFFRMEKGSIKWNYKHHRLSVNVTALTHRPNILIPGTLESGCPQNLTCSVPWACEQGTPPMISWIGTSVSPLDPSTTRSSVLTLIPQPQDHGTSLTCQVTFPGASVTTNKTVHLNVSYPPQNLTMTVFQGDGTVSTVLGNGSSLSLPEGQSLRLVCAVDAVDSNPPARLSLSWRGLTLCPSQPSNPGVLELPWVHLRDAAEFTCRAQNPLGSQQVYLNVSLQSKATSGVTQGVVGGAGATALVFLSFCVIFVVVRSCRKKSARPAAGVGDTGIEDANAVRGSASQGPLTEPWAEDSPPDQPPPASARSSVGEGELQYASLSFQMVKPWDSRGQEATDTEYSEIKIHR
Sequence of Protein translocase subunit SecA (Escherichia coli (strain K12)) (P10408 whole entry): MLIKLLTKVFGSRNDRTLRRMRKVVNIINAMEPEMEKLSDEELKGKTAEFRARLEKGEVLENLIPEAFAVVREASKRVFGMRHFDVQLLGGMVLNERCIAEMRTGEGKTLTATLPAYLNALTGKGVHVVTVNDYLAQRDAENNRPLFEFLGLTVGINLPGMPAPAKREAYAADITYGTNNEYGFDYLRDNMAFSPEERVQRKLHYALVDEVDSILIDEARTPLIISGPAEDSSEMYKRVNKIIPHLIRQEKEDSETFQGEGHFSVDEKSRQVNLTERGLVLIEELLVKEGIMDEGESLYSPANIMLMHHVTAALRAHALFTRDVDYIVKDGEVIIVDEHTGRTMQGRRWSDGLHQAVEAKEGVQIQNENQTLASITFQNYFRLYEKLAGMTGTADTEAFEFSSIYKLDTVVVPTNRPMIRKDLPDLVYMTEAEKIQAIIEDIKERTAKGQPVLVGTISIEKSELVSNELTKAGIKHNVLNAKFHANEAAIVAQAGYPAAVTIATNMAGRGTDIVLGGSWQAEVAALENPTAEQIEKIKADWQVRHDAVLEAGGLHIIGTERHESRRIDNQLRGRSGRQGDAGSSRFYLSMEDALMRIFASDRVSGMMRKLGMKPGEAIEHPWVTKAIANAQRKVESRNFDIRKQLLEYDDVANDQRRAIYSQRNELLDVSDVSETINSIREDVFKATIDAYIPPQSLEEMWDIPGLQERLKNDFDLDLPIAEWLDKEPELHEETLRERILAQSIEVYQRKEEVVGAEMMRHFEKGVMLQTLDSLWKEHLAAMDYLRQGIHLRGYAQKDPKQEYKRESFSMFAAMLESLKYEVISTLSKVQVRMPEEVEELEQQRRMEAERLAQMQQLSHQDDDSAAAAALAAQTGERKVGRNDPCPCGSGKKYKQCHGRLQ

On to `Cc1ccc(C(=O)Nc2cc(C(C)C)n[nH]2)cn1`, for which the Percent Effect in [1] was -6.49%; in assay [2] it was 5.2%; in assay [3], 97.8%; in assay [4], 4.24%; in assay [5] it was -5.06%; in assay [6], 3.56%. Also, the Percent Effect in [7] is 10.3%; in [8] it was 75.7%; in assay [9] it was 3.88%; in assay [10] it was 9.76%; in [11], -5.01%.

Regarding `CC1CCN(C(=O)CN(Cc2ccco2)C2CC2)CC1`, the Percent Effect in assay [1] was -1.66%; in [2], 2.6%; in [3], 6.73%; in [4], 0.322%; in assay [5], 6.95%; in assay [6], -1.47%. Besides, the Percent Effect in assay [7] was 7.84%; in assay [8] it was 3.81%; in assay [9] it was 1.91%; in assay [10], 7.06%; in assay [11] it was -5.98%.

For `CC(=O)NCCNC(=O)CN1CCN(Cc2nccn2C)C(C)C1` (stereo unspecified), the Percent Effect in [1] was -6.92%; in assay [2] it was 0%; in assay [3] it was -3.67%; in [4] it was 14%; in assay [5], -0.836%; in assay [6], 0.185%. Besides, the Percent Effect in assay [7] was -2.87%; in assay [8], 0.801%; in assay [9], 7.92%; in assay [10], 6.1%; in assay [11] it was 10%.

As to `Cc1nn(C)c(N(C)C)c1CNCc1ccccc1Cn1cncn1`, the Percent Effect in assay [1] is -6.25%; in [2], 6.33%; in assay [3], -0.0601%; in assay [4], 1.64%; in [5], -1.33%; in assay [6], 0.215%. The Percent Effect was 6.52% in assay [7]; 3.54% in [8]; 3.12% in assay [9]; -5.06% in [10]; -11.2% in assay [11].

For the molecule `Cc1ccc(NC2CCN(C(=O)c3cc[nH]n3)CC2)nn1`, the Percent Effect was -0.868% in assay [1]; 0% in assay [2]; 8.84% in [3]; 3.52% in [4]; -3.01% in assay [5]; 1.53% in [6]. The Percent Effect in assay [7] is 10.7%; in [8], -13.4%; in [9], -0.49%; in [10], -2.44%; in assay [11] it was 7.64%.

Turning to `Cc1c(C(=O)NC(CN2CCCC2=O)c2ccccc2)cnn1C` (stereo unspecified), the Percent Effect is 0.252% in assay [1]; 10.5% in assay [2]; 1.96% in [3]; -5.31% in [4]; -4.7% in [5]; 6.9% in assay [6]. Further, the Percent Effect is 7.69% in assay [7]; 19% in assay [8]; 3.43% in [9]; 9.76% in assay [10]; -6.11% in [11].

For the molecule `CS(=O)(=O)CCN1CCC2(CCCN(C3CCOCC3)C2=O)C1` (stereo unspecified), the Percent Effect in [1] was -4.3%; in [2], 2.74%; in assay [3], -4.09%; in assay [4], 8.46%; in assay [5], 2.98%; in assay [6] it was -2%. Besides, the Percent Effect in [7] is 3.85%; in [8], 13.4%; in [9] it was 2.08%; in assay [10], 11.1%; in [11], -0.555%.

As for `O=C1[C@@H]2CCN(Cc3ccncc3)C[C@@H]2OCCN1c1ccccc1`, the Percent Effect in assay [1] is -4.52%; in assay [2], 8%; in [3], 4.63%; in [4], 0.633%; in [5] it was 4.33%; in [6] it was -3.5%. Besides, the Percent Effect in [7] was 15.6%; in assay [8], -13.1%; in [9], 8.51%; in assay [10] it was 14.1%; in assay [11] it was -5.17%.

As for `O=C1NCCCCC1Sc1nnc(C2CC2)n1C1CC1` (stereo unspecified), the Percent Effect is 1.19% in assay [1]; 11% in assay [2]; -3.07% in assay [3]; -9.6% in assay [4]; 3.72% in [5]; 8.64% in [6]. The Percent Effect was 18.5% in assay [7]; 23.5% in assay [8]; 5.38% in assay [9]; 15% in assay [10]; -13.5% in [11].

In the case of `Cc1cnc(CN2CCCC(c3cc(C(N)=O)[nH]n3)C2)o1` (stereo unspecified), the Percent Effect was 1.3% in [1]; 24.3% in assay [2]; -15.7% in assay [3]; -4.2% in [4]; 0.472% in [5]; -16.8% in assay [6]. In addition, the Percent Effect in assay [7] is 17.1%; in assay [8] it was -3.25%; in assay [9], 5.42%; in [10] it was 18.5%; in [11] it was -9.23%.

As to `c1cnnc(N2CCCC2CNCc2cc[nH]n2)c1` (stereo unspecified), the Percent Effect in assay [1] was -2.52%; in assay [2], 0%; in assay [3] it was 4.85%; in [4], -5.55%; in [5], 4.89%; in assay [6], 3.45%. Besides, the Percent Effect in assay [7] was -1.34%; in assay [8], -3.22%; in assay [9] it was 1.47%; in [10], 7.32%; in assay [11] it was -6.65%.
